From ChEMBL document CHEMBL4513216, “Probing the Open Global Health Chemical Diversity Library for Multistage-Active Starting Points for Next-Generation Antimalarials” (ACS Infect Dis, 2020) come the findings set out here.

Molecules are shown by their SMILES. The whole screen tested about 65,000 compounds, of which about 2,100 (3.2%) showed an effect of 50% or more. The median lay at about -52%. The full list was thinned out, with strong results kept by preference.

The assay deals with Plasmodium falciparum. As to the kind of experiment: Screen against P. falciparum Asexual Blood Stage (ABS), at 5uM. In kind it is functional, Dd2. As to conditions: tested at 5 uM.
As to `CN(Cc1cn2c(n1)CN(C1CCOCC1)CC2)Cc1ccco1`, the INHIBITION was -29.2%.
The result for `CN(C)S(=O)(=O)N(C)C(c1cccc(F)c1)c1ccccn1` (stereo unspecified) reads -27.6%.
Consider `Cc1ccc(OCc2nnc(SCC3CCCN(C)C3)o2)cc1` (stereo unspecified), for which the INHIBITION was 29.8%.
In the case of `Cn1nc(CNC(=O)c2ccc3nsnc3c2)c2c1CCOC2` it was -37.5%; in that of `CC(CNC(=O)C1(c2ccc(F)cc2)CC1)CN1CCCC1=O` (stereo unspecified), 11.4%.
The result for `COc1c(CNC2CCOc3ccccc32)c(C(C)C)nn1C` (stereo unspecified) reads -20.7%; that for `C1CC(c2nnc(CN3CCCC3c3noc(C4CC4)n3)o2)C1` (stereo unspecified), 53.5%; that for `CSc1ccc(CNC(c2ccccc2)c2nccn2C)cc1` (stereo unspecified), -22.4%.
In the case of `CC(C)(CNC(=O)CCCOc1cccc(F)c1)C(N)=O` it was 44.9%; in that of `CCCN1CCC(NC(=O)c2csc(C)c2-c2ccccc2)CC1`, 28.9%; in that of `CNc1cc(C)nc(C2COCCN2Cc2csc(C)n2)n1` (stereo unspecified), -146%.
For the compound `O=C(Cn1nc(-c2ccc(F)cc2)oc1=O)NCc1ccncc1`, the INHIBITION is -63.3%.
In the case of `c1ccc(-c2nc3c(c(NCCn4cccc4)n2)CCNCC3)nc1` it was -0.552%; in that of `CC(C)NCC1(COc2ccccc2)C[C@@H](O)[C@@H](O)C1` (stereo partly specified), 60.4%.
The result for `CCc1nc(C)c(C(=O)NCCn2nc3ccccn3c2=O)s1` reads -71.9%.
Regarding `CCc1ccc(CN2Cc3nccn3CC(CN3CCOCC3)C2)o1` (stereo unspecified), the INHIBITION is -23.9%.
In the case of `CO[C@@H]1c2ccccc2C2(CCN(C(=O)CNC(=O)C(C)C)CC2)[C@H]1O` it was -62.3%; in that of `CSc1ccc(-c2nc(CN3C[C@@H](C)NC[C@@H]3C)c(C)o2)cc1`, -61.5%.
In the case of `Cc1cccc(-c2noc(CN3CCn4c(nnc4C4CC4)C3)n2)c1` it was -35.8%; in that of `COc1ccc(F)cc1-c1ccccc1CC1(C(=O)O)CCOCC1`, -130%; in that of `COc1cc(-c2cccc3c2OC(CN)C3)ccc1O` (stereo unspecified), 38%.
The result for `CSCC[C@H](N)c1nnc(SCC(=O)Nc2ccc(Br)cc2)o1` reads -102%.
Turning to `CN(C)c1ccc(NC(=O)NCC2CCOC2)cn1` (stereo unspecified), the INHIBITION is 33.3%.
In the case of `COc1ccccc1N1CCC(CNS(=O)(=O)c2c(C)nn(C)c2C)C1` (stereo unspecified) it was -22.2%.
For the compound `CCOc1ccc(C(=O)Nc2c(C)nc3ccccn3c2=O)cc1`, the INHIBITION is -144%.
Turning to `O=C1N(c2ccsc2)CCC12CCCN(CC1CC1)C2` (stereo unspecified), the INHIBITION worked out at 51.6%.
In the case of `CCc1ccccc1Nc1noc2c1CN(C(=O)c1ccn(C)n1)CC2`, the INHIBITION was -63.2%.
In the case of `COc1ccc(Oc2ncccc2F)cc1CN1CCCC1` it was 15.9%; in that of `Cc1ccc(NC2CCN(C(=O)c3c(C)nn(C)c3Cl)CC2)nn1`, 62.2%; in that of `c1nc2c(c(N3CCOCC3)n1)CCNCC2`, -98%.
As to `CC(C)n1c(=O)c2ccccc2n(CCCN(C)C)c1=O`, the INHIBITION is on record as 59.5%.
In the case of `CNC(=O)N1CCC2(CC1)c1ncc(-c3cccc(F)c3)n1CCN2C` it was -74%; in that of `COCCc1noc(C2CCCN(c3ncnc4c3CCC4)C2)n1` (stereo unspecified), -100%.
In the case of `CNC(=O)c1ccc(CN2CCN(C3=NCC(C)(C)S3)CC2)cc1` it was -92%; in that of `CC(Cn1cncc1-c1cnn(Cc2ccccc2)c1)N1CCCCC1` (stereo unspecified), 65.7%; in that of `Cc1noc([C@@H]2CC[C@@H]3[C@@H](CCN3c3nnc(C)s3)O2)n1`, -97.1%.
In the case of `CCN1CCN(C2CCN(Cc3ncc(C(C)(C)C)o3)CC2)C1=O` it was 53.1%.
Consider `CNc1cc(C)nc(N2C[C@@H](C(=O)O)[C@H](C3CC3)C2)n1`, for which the INHIBITION is on record as -75.5%.
In the case of `CC(C)(C)c1cc(CN2C[C@H]3CC[C@@H](C2)N(Cc2ccccn2)C3)n[nH]1` it was 47.7%.
The result for `CCC(=O)N1CCN(C(=O)CCn2cccn2)CC1` reads -114%.
The result for `O=C(N[C@]12CC1CN(C(=O)c1ccco1)C2)c1ccco1` (stereo partly specified) reads 37.7%; that for `Cc1noc(C)c1CN(C)CCC(=O)N1CCc2sccc2C1`, -54.3%; that for `Cc1ccc(CN(CCCN(C)C)Cc2cnc(C)n2C)o1`, -17.8%.
For the compound `CCc1c(C)sc2ncnc(N3CC[C@@H](N4CCOCC4)[C@H](O)C3)c12`, the INHIBITION is reported as -2.01%.
The result for `CC(C)c1nn(C)c(N2CCOCC2)c1CNCc1cscn1` reads -72.2%; that for `Cc1cc(C(=O)NCC(F)(F)F)c2c(C3CCNCC3)noc2n1`, -42.4%; that for `Cc1ccc(C(C(=O)NC(C)(C)CN2CCCC2)N(C)C)cc1` (stereo unspecified), 52%.
Turning to `CC1CCN(S(=O)(=O)c2cccn(CC(=O)NC(C)(C)C)c2=O)CC1`, the INHIBITION was -129%.
The result for `Cc1cc(N2CCCN(c3nc(C)nc(C)c3C)CC2)ccn1` reads 58%; that for `CN(C)C(=O)CN1CCc2ncnc(NC3CCC3)c2CC1`, -76.8%; that for `Cc1ccc(CN2CCC3(CCCN(C(=O)N(C)C)C3)C2)cc1` (stereo unspecified), -59.2%.
